# Reference: PubChem BioAssay
# Where “and” joins values, the source holds several entries; their conditions need not be identical. Equal values may be shown once. Records with an inconclusive call do not appear. Calls of active or inactive are those of the source.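 The calls were made as follows, unless noted: active = normalized viability below 100% at a tested concentration; inactive = the rest.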
# Key:
# [1] = growth inhibition of DIPG cells – cell-based, MIPE4.0 library, CellTiter-Glo luminescence, qHTS (AID 1347066; cut-off not given, nearly all actives have AC50 up to about 30 µM;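 also: cells exposed to compound for 48 hours before readout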); details: SU-DIPG-VI viability, CellTiter-Glo ATP luminescence
# [2] = JHH-DIPG-1 glioma cell viability, MIPE5.0 library, CellTiter-Glo luminescence, qHTS (AID 1347067; cut-off not given, nearly all actives have AC50 up to about 26 µM;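 also: cells exposed to compound for 48 hours before readout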); details: JHH-DIPG-1 glioma viability, CellTiter-Glo ATP luminescence
# [3] = growth inhibition of DIPG cells – cell-based, MIPE5.0 library, qHTS (AID 1347068; cut-off not given, nearly all actives have IC50 up to about 30 µM); details: SU-DIPG-XXV viability
# [4] = compounds altering HSF1 focus formation in cells – imaging, Selleck Cancer Library (AID 1347162; in the data active = plate-normalised HSF1 focus index below about 0.46); details: human cells, HSF1 nuclear foci imaging, at 10 µM; SSMD: measured here: HSF1 foci SSMD mean; cell count: measured here: cell number; plate-normalised HSF1 focus index: stronger effect = lower value
# [5] = drug combination growth inhibition, ovarian cancer – cell-based, oncology-focused library, rucaparib conditional, profiling panel (AID 1508598); details: patient-derived ovarian cancer cells, CellTiter-Glo viability, 144 h, stronger effect = lower value
# [6] = viability loss with induced miR-34 in A549 – imaging, A549 dox-inducible miR-34, nuclei and caspase counts, primary screen (AID 1347080;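 active = compounds whose cell count with miR-34 switched on is under 0.7 times the count with it off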); details: A549 miR-34 inducible, Hoechst nuclei count, 48 h
# [7] = MELAS cybrid and Rieske KO viability enhancers – cell-based, MELAS cybrids, Rieske KO mouse fibroblasts, CellTiter-Glo, primary screen (AID 1508586;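 active = mean z-score across replicates of 1.96 or higher in either the MELAS or the Rieske mutant cell line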;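 also: z relative to plate mean and SD of compound and empty wells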); details: low glucose
# [8] = blockers of cellular phospholipid synthesis – cell-based, LOPAC library, screen 4, primary screen (AID 1347384; call rule not given here); details: animal cells, phospholipid biosynthesis inhibition screen; at 10 µM
# [9] = chitosan synthesis blockers in C. neoformans – flow cytometry, Cibacron Brilliant Red staining (AID 1347148; call rule not given here;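 also: compound exposure lasted three days at 37 degrees C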); details: Cryptococcus neoformans chitosan, stronger effect = lower value; at 10 µM unless noted
# [10] = stronger effect = lower value, cell number ratio, induced over uninduced
# [11] = measured here: relative caspase fold change +Dox/-Dox
# [12] = measured here: total cells with miR-34 induction, stronger effect = lower value
# [13] = measured here: total cells without miR-34 induction
# [14] = MELAS cybrid survival, CellTiter-Glo 48 h, stronger effect = higher value
# [15] = Rieske KO mouse fibroblast survival, CellTiter-Glo 72 h
smiles,measurement,setting,value
CCC(C)n1ncn(-c2ccc(N3CCN(c4ccc(OC[C@H]5CO[C@](Cn6cncn6)(c6ccc(Cl)cc6Cl)O5)cc4)CC3)cc2)c1=O (stereo partly specified),outcome,[1],inactive
same,outcome,[2],inactive
same,outcome,[3],inactive
same,SSMD,[4],2.18
same,cell count,[4],6750
same,plate-normalised HSF1 focus index,[4],1.11 (inactive)
same,viability,"[5]; at 0.000305 µM, OCI-C5x cells, with rucaparib 10 µM, 100% = cells with rucaparib alone",118% (inactive)
same,viability,"[5]; at 0.000305 µM, OCI-C5x cells, without rucaparib",110% (inactive)
same,viability,"[5]; at 0.000305 µM, OCI-P5x cells, with rucaparib 20 µM, 100% = cells with rucaparib alone",90.3% (active)
same,viability,"[5]; at 0.000305 µM, OCI-P5x cells, without rucaparib",83% (active)
same,viability,"[5]; at 0.00122 µM, OCI-C5x cells, with rucaparib 10 µM, 100% = cells with rucaparib alone",118% (inactive)
same,viability,"[5]; at 0.00122 µM, OCI-C5x cells, without rucaparib",100% (inactive)
same,viability,"[5]; at 0.00122 µM, OCI-P5x cells, with rucaparib 20 µM, 100% = cells with rucaparib alone",93.4% (active)
same,viability,"[5]; at 0.00122 µM, OCI-P5x cells, without rucaparib",81.8% (active)
same,viability,"[5]; at 0.00488 µM, OCI-C5x cells, with rucaparib 10 µM, 100% = cells with rucaparib alone",122% (inactive)
same,viability,"[5]; at 0.00488 µM, OCI-C5x cells, without rucaparib",105% (inactive)
same,viability,"[5]; at 0.00488 µM, OCI-P5x cells, with rucaparib 20 µM, 100% = cells with rucaparib alone",95.6% (active)
same,viability,"[5]; at 0.00488 µM, OCI-P5x cells, without rucaparib",90.8% (active)
same,viability,"[5]; at 0.0195 µM, OCI-C5x cells, with rucaparib 10 µM, 100% = cells with rucaparib alone",127% (inactive)
same,viability,"[5]; at 0.0195 µM, OCI-C5x cells, without rucaparib",116% (inactive)
same,viability,"[5]; at 0.0195 µM, OCI-P5x cells, with rucaparib 20 µM, 100% = cells with rucaparib alone",96.2% (active)
same,viability,"[5]; at 0.0195 µM, OCI-P5x cells, without rucaparib",89.4% (active)
same,viability,"[5]; at 0.0781 µM, OCI-C5x cells, with rucaparib 10 µM, 100% = cells with rucaparib alone",126% (inactive)
same,viability,"[5]; at 0.0781 µM, OCI-C5x cells, without rucaparib",119% (inactive)
same,viability,"[5]; at 0.0781 µM, OCI-P5x cells, with rucaparib 20 µM, 100% = cells with rucaparib alone",96.6% (active)
same,viability,"[5]; at 0.0781 µM, OCI-P5x cells, without rucaparib",95.1% (active)
same,viability,"[5]; at 0.313 µM, OCI-C5x cells, with rucaparib 10 µM, 100% = cells with rucaparib alone",131% (inactive)
same,viability,"[5]; at 0.313 µM, OCI-C5x cells, without rucaparib",118% (inactive)
same,viability,"[5]; at 0.313 µM, OCI-P5x cells, with rucaparib 20 µM, 100% = cells with rucaparib alone",98.6% (active)
same,viability,"[5]; at 0.313 µM, OCI-P5x cells, without rucaparib",95.8% (active)
same,viability,"[5]; at 1.25 µM, OCI-C5x cells, with rucaparib 10 µM, 100% = cells with rucaparib alone",131% (inactive)
same,viability,"[5]; at 1.25 µM, OCI-C5x cells, without rucaparib",126% (inactive)
same,viability,"[5]; at 1.25 µM, OCI-P5x cells, with rucaparib 20 µM, 100% = cells with rucaparib alone",93.3% (active)
same,viability,"[5]; at 1.25 µM, OCI-P5x cells, without rucaparib",94.8% (active)
same,viability,"[5]; at 5 µM, OCI-C5x cells, with rucaparib 10 µM, 100% = cells with rucaparib alone",135% (inactive)
same,viability,"[5]; at 5 µM, OCI-C5x cells, without rucaparib",123% (inactive)
same,viability,"[5]; at 5 µM, OCI-P5x cells, with rucaparib 20 µM, 100% = cells with rucaparib alone",92.7% (active)
same,viability,"[5]; at 5 µM, OCI-P5x cells, without rucaparib",94.9% (active)
Cc1onc(-c2ccccc2Cl)c1C(=O)N[C@@H]1C(=O)N2[C@@H]1SC(C)(C)[C@@H]2C(=O)O,outcome,[1],inactive
same,fold change,[6]; [10],0.913 (inactive) and 0.866 (inactive)
same,fold change,[6]; [11],1.38 and 0.839
same,cell count,[6]; [12],8800 and 10900
same,cell count,[6]; [13],9640 and 12500
same,z-score,[7]; [14],1.06 (inactive)
same,z-score,[7]; [15],0.283
COc1ccc2c(c1)c(CC(=O)OCC(=O)O)c(C)n2C(=O)c1ccc(Cl)cc1,outcome,[1],inactive
same,fold change,[6]; [10],0.914 (inactive) and 0.85 (inactive) and 0.854 (inactive)
same,fold change,[6]; [11],1.04 and 0.882 and 1.4
same,cell count,[6]; [12],8990 and 8100 and 8980
same,cell count,[6]; [13],9840 and 9530 and 10500
same,z-score,[7]; [14],-0.366 (inactive) and 0.477 (inactive) and -0.419 (inactive)
same,z-score,[7]; [15],0.51 and 0.248 and -0.275
CN1[C@@H]2CC[C@H]1CC(OC(=O)c1c[nH]c3ccccc13)C2 (stereo partly specified),outcome,[1],inactive
same,fold change,[6]; [10],0.918 (inactive) and 0.888 (inactive)
same,fold change,[6]; [11],1.65 and 1.61
same,cell count,[6]; [12],8920 and 10100
same,cell count,[6]; [13],9710 and 11400
same,z-score,[7]; [14],0.412 (inactive)
same,z-score,[7]; [15],0.0805
Cc1cn([C@H]2C=C[C@@H](CO)O2)c(=O)[nH]c1=O,outcome,[1],inactive
same,fold change,[6]; [10],0.956 (inactive) and 1.02 (inactive)
same,fold change,[6]; [11],1.47 and 1.86
same,cell count,[6]; [12],8230 and 8880
same,cell count,[6]; [13],8610 and 8700
same,outcome,[8],inactive
same,z-score,[7]; [14],0.426 (inactive)
same,z-score,[7]; [15],-0.562
O=C(O)c1cccnc1Nc1cccc(C(F)(F)F)c1,outcome,[1],inactive
same,fold fluorescence,[9],3.63 [at 177.2 µM] (inactive)
same,outcome,[8],inactive
same,z-score,[7]; [14],-0.334 (inactive) and -0.267 (inactive) and 0.0798 (inactive)
same,z-score,[7]; [15],-0.307 and -0.187 and -0.378
CC(=O)Oc1ccccc1C(=O)Nc1ncc([N+](=O)[O-])s1,AC50,[1],9.59 µM (active)
same,outcome,[3],inactive
same,fold change,[6]; [10],1.08 (inactive) and 0.866 (inactive)
same,fold change,[6]; [11],1.12 and 1.29
same,cell count,[6]; [12],2500 and 6120
same,cell count,[6]; [13],2310 and 7070
same,z-score,[7]; [14],-0.496 (inactive) and -0.13 (inactive)
same,z-score,[7]; [15],-2.39 and 0.602
OC[C@H]1O[C@@H](Oc2ccc(O)cc2)[C@H](O)[C@@H](O)[C@@H]1O,outcome,[1],inactive
same,fold change,[6]; [10],0.914 (inactive)
same,fold change,[6]; [11],0.569
same,cell count,[6]; [12],9130
same,cell count,[6]; [13],9990
same,z-score,[7]; [14],0.856 (inactive)
same,z-score,[7]; [15],0.44
Cc1oncc1C(=O)Nc1ccc(C(F)(F)F)cc1,outcome,[1],inactive
same,outcome,[3],inactive
same,outcome,[8],inactive
same,z-score,[7]; [14],-0.557 (inactive) and -0.339 (inactive) and -0.166 (inactive)
same,z-score,[7]; [15],0.617 and 0.893 and 0.301
CCOC(=O)C1=C[C@]2(CC)CCCN3CCc4c(n1c1ccccc41)[C@@H]32,AC50,[1],26.4 µM (active)
same,fold fluorescence,[9],12.8 [at 142.7 µM] (inactive)
same,outcome,[8],inactive
same,z-score,[7]; [14],0.416 (inactive) and 0.251 (inactive)
same,z-score,[7]; [15],0.313 and -0.628
COC(=O)C1=C(C)NC(C)=C(C(=O)OC(C)C)C1c1cccc2nonc12 (stereo unspecified),outcome,[1],inactive
same,cell count,[6]; [12],7780 and 7900 and 7270
same,z-score,[7]; [14],-0.382 (inactive) and 0.324 (inactive)
same,z-score,[7]; [15],1.22 and 0.935
Cc1ccnc2c1NC(=O)c1cccnc1N2C1CC1,outcome,[1],inactive
same,fold change,[6]; [10],0.867 (inactive) and 0.916 (inactive) and 0.818 (inactive)
same,fold change,[6]; [11],1 and 1.53 and 1.78
same,cell count,[6]; [12],8040 and 8950 and 7970
same,cell count,[6]; [13],9270 and 9770 and 9750
same,z-score,[7]; [14],-0.331 (inactive) and -0.443 (inactive)
same,z-score,[7]; [15],0.346 and -0.451
COCCCC/C(=N\OCCN)c1ccc(C(F)(F)F)cc1,outcome,[1],inactive
same,fold change,[6]; [10],0.98 (inactive) and 0.926 (inactive) and 0.976 (inactive)
same,fold change,[6]; [11],1.02 and 0.609 and 0.939
same,cell count,[6]; [12],9020 and 8820 and 7770
same,cell count,[6]; [13],9200 and 9520 and 7960
same,outcome,[8],inactive
same,z-score,[7]; [14],0.622 (inactive)
same,z-score,[7]; [15],-0.626
COc1ccc(CC2c3cc(OC)c(OC)cc3CC[N+]2(C)CCC(=O)OCCCCCOC(=O)CC[N+]2(C)CCc3cc(OC)c(OC)cc3C2Cc2ccc(OC)c(OC)c2)cc1OC (stereo unspecified),outcome,[3],inactive
same,z-score,[7]; [14],-0.594 (inactive) and -1.25 (inactive) and -0.066 (inactive)
same,z-score,[7]; [15],-0.336 and -0.215 and -0.301
Cc1cc2nc3c(=O)[nH]c(=O)nc-3n(C[C@H](O)[C@H](O)[C@H](O)CO)c2cc1C,fold change,[6]; [10],0.873 (inactive)
same,fold change,[6]; [11],1.61
same,cell count,[6]; [12],7920
same,cell count,[6]; [13],9080
Cc1nc2n(c(=O)c1CCN1CCC(c3noc4cc(F)ccc34)CC1)CCCC2,outcome,[1],inactive
same,z-score,[7]; [14],1.35 (inactive) and -1.13 (inactive) and -0.64 (inactive)
same,z-score,[7]; [15],0.0817 and 0.437 and -0.833
